Only some compounds are listed: those with a hit (about 9.9% of all), similar ones and a draw of the others.
IL1B secr inh – qHTS for Inhibitors of Inflammasome Signaling: IL-1-beta AlphaLISA Primary Screen; THP-1 LPS/ATP IL-1B secretion, AlphaLISA, 16 h; active compounds read low; activity change, % at 57.5 µM; 360,000 tested, 4.7% active; AID 743279, 2014; in the data active means activity change below about -50%; inconclusive means mostly about -30% to -49%; further: on the % scale 0 is the no-effect control and ±100 the full control effect
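Secreted IL-1B measured by AlphaLISA bead assay after 16 h compound exposure of THP-1 cells; compounds (final up to 57.5 uM) added 1 h before LPS (250 ng/mL) and ATP (1.25 mM) stimulation; lower signal means less secretion.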
KB-3-1 cytotox – qHTS assay for MDR1-selective chemotherapeutics: Primary screen using the parental adenocarcinoma cell KB-3-1. Potency, µM (doses to about 46.1 µM), actives largely listed as cytotoxic. KB-3-1 viability, CellTiter-Glo ATP luminescence, 72 h. 400,000 tested, 1.4% active. AID 1347075, 2019; further: potency means the concentration at half of the fitted maximal effect; on the % scale 0 is the no-effect control and ±100 the full control effect; nearly all actives have a fitted effect of over 60% in size
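Parental KB-3-1 adenocarcinoma cells in phenol-red-free DMEM with 10% FBS were pin-treated with compounds at several concentrations, incubated 72 h at 37 °C, and viability read by CellTiter-Glo luminescence; concentration-effect curves were fitted after normalization.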
SW480 rereplic – A quantitative high throughput screen for small molecules that induce DNA re-replication in SW480 colon adenocarcinoma cells. SW480 DNA re-replication, Hoechst DNA content imaging, 48 h. Potency, µM (highest dose often 46.1 µM), inactives show at the highest dose re-replication activation, hits mostly activators. 340,000 tested, 1.8% active; further: potency means the concentration at half of the fitted maximal effect; % of control where 0% means no effect; nearly all actives have a fitted effect of over 55% in size
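Hoechst fluorescence of nuclei (405 nm excitation, 500-530 nm emission) measured by plate-scanning imager after 48 hr compound exposure at 37 C; re-replication scored as increased number of nuclei with elevated intensity.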
MCF10A rereplic – A quantitative high throughput screen for small molecules that induce DNA re-replication in MCF 10a normal breast cells. MCF 10A DNA re-replication, Hoechst nuclear intensity, 48 h. Potency, µM (series often up to 46.1 µM), inactives show at the top dose activity, positive = re-replication, actives largely listed as activators. 350,000 tested, 2.9% active. AID 624296, 2012; further: potency means the concentration at half of the fitted maximal effect; % of control where 0% means no effect; nearly all actives have a fitted effect of over 50% in size
KB-V1 MDR tox – qHTS assay for MDR1-selective chemotherapeutics: Primary screen using the drug-selected MDR subline cells KB-V1 | KB-V1 MDR cells viability, CellTiter-Glo, 72 h | Potency, µM (titrated, usually from 46.1 µM), actives largely listed as cytotoxic | 400,000 tested, 3.4% active; further: potency means the concentration at half of the fitted maximal effect; on the % scale 0 is the no-effect control and ±100 the full control effect; nearly all actives have a fitted effect of over 60% in size
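Luminescent ATP read-out (CellTiter-Glo, 10 min) measures survival of drug-selected KB-V1 MDR cells after 72 h, 37 degrees C compound exposure. Medium: phenol-red-free DMEM, 10% FBS. Values from fitted concentration-response curves.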
Active calls of the source: *; i = inactive; ? = inconclusive; nt = no result shown; ! = a repeat was not active; [ ] = another dose, or the depositor's remark. Unless noted, the call rests on the fitted dose curve; in most records, active means well fitted curve in the direction sought with a large enough effect; inconclusive means small, poorly fitted or top-dose-only effect, or another doubt; inactive means no such curve, though single readings can be large; an effect the other way counts as inactive or inconclusive.

SMILES	IL1B secr inh	KB-3-1 cytotox	SW480 rereplic	MCF10A rereplic	KB-V1 MDR tox
Cc1nc(CC(=O)c2c(C)cc(O)cc2O)cs1	-19	21µM*	1%	-7%	21µM*
Cc1ccc(NC(=O)C(OC(=O)c2ccc(O)cc2)c2ccccc2)cc1Cl (stereo unspecified)	-1	i	5%	26µM*	i
CCOCC(=O)Nc1ccc([N+](=O)[O-])cc1OC	-62*	i	6%	0%	?
O=S(=O)(NCCc1ccncc1)c1ccc(S(=O)(=O)N2CCCCCC2)cc1	14	i	1%	?	18µM*
CCOC(=O)N1CCN(C(=O)c2ccc(SC)cc2OC)CC1	10	i	-8%	-1%	i
CCOC(=O)c1cccc(NC(=O)C2CCN(c3nnc(C)c4c(C)n(-c5ccccc5)nc34)CC2)c1	nt	i	nt	nt	i
Cc1ccc(OCC(=O)Nc2ccon2)c([N+](=O)[O-])c1	-20	i	-2%	-6%	i
COCCNC(=S)N(C)[C@H]1C[C@H]2c3cc(-c4ccccc4)ccc3CCN2C(=O)[C@H]1[C@H](C)O	4	i	nt	nt	i
NCCCn1cnc2ccccc21	12	i	-4%	0.58µM*	?
Cc1ccc2nc(SC(C)C(=O)NC3CCCC3)[nH]c2c1 (stereo unspecified)	22	i	12%	?	i
O=C(Nc1cccnc1)Nc1cc(Cl)cc(Cl)c1	-101*	?	-2%	?	?
COc1cc(-c2nnc(SCC(=O)NC3CCS(=O)(=O)C3)o2)cc(OC)c1OC (stereo unspecified)	43	i	-4%	1%	i
Cc1cccc(NC(=S)N/N=C/C(C)c2ccccc2)c1C (stereo unspecified)	-103*	?	27%	-1%	i
CCOc1ccc(S(=O)(=O)NCc2ccccn2)cc1NC(=O)c1ccccc1F	60	?	0.82µM*	?	?
O=C(CN(Cc1cccs1)C(=O)CCC(=O)Nc1ccccn1)NCc1ccccc1	2	i	3%	-10%	i
COc1ccc(CN(C)c2ncnc3sccc23)c(OC)c1OC	-12	8.2µM*	?	?	4.6µM*
N#Cc1c(NC(=O)COC(=O)C2CC3C=CC2C3)oc(-c2ccccc2)c1-c1ccccc1 (stereo unspecified)	-28	i	-40%	18µM*	i
c1ccc(CCC2CCCCN2Cc2nc(C3CC3)no2)cc1 (stereo unspecified)	59	i	5%	-3%	?
CCOC(=O)c1cc(S(=O)(=O)Nc2ccc(OC(F)(F)F)cc2)[nH]n1	nt	i	nt	nt	i
Clc1ccc(CO/N=C/c2c(-c3ccccc3)nc3n2CCS3)c(Cl)c1	0	i	5%	?	15µM*
Cc1cccc(NC(=O)c2ccc(OCC3CCCO3)cc2)c1C (stereo unspecified)	0	i	2%	8%	21µM*
Cc1cccc(-c2nnc(SCc3cc(=O)c4cccc(Cl)c4[nH]3)n2C)c1	nt	i	nt	nt	i
COc1ccccc1N(C)C(=O)c1cc(S(=O)(=O)N2CCCC2)cn1C	1	i	-1%	-2%	i
Cc1cccc(N2CCN(C(=O)Cn3cccc3C(=O)c3ccccc3)CC2)c1C	-26	?	?	?	16µM*
COc1cccc(/C=C/C(=O)c2ccc[nH]2)c1	-93*	?	?	?	?
SMILES	IL1B secr inh	KB-3-1 cytotox	SW480 rereplic	MCF10A rereplic	KB-V1 MDR tox
CCN1CCN(Cc2ccc(NC(=O)c3ccc(C)c(NC(=O)c4ccnnc4)c3)cc2C(F)(F)F)CC1	10	i	-3%	5%	i
CC(=O)N1c2ccc(S(=O)(=O)N3CCC(C(=O)NCc4ccc(Cl)cc4)CC3)cc2CC1C (stereo unspecified)	5	?	?	23µM*	i
C(=N/Nc1nc(-c2ccccc2)cc(-c2ccccc2)n1)/c1cccnc1	-53*	?	-8%	?	?
OCc1cn(-c2ccccc2)nc1-c1ccc(-c2nn(-c3ccccc3)cc2CO)cc1	-15	i	17%	-12%	i
Cc1cc(C)cc(NC(=O)[C@H](Cc2c[nH]c3ccccc23)NC(=O)[C@@H]2Cc3ccccc3CN2)c1	24	i	18µM*	21µM*	?
O=C(Nc1ccc([N+](=O)[O-])cc1)C(Cc1ccccc1)N1C(=O)c2cccc3cccc(c23)C1=O (stereo unspecified)	55	?	18µM*	12µM*	?
C/C(=N\NC(=O)c1ccc(O)cc1)c1ccc2c(c1)Nc1ccccc1S2	-101*	i	0%	?	?
COc1ccc(CCNC(=O)CCCCn2c(=O)c3ccccc3n(Cc3ccc(F)cc3Cl)c2=O)cc1OC	nt	i	nt	nt	i
O=C(c1ccccc1)N1CCN(C(=O)C23CC4CC(CC(C4)C2)C3)CC1	-27	i	-9%	-7%	i
COC(=O)c1ccc(OCC(O)CNC2CCCC2)cc1 (stereo unspecified)	17	i	-1%	0%	i
c1ccc2oc(C3=NNC(=NC4CC4)SC3)cc2c1	-17	9.2µM*	?	12µM*	i
Cc1cc(NC(=O)C(C)SCC(=O)OCC(=O)N(Cc2ccccc2)C(C)(C)C)no1 (stereo unspecified)	i	i	-4%	3%	i
Cc1ccc2nc(SC(C)C(=O)Nc3cccc([N+](=O)[O-])c3)[nH]c2c1 (stereo unspecified)	-73*	?	-6%	3%	4.1µM*
CC(O)CNc1nc(N)[nH]c(=O)c1N=Nc1ccccc1 (stereo unspecified)	-6	i	-1%	2%	?
COc1cc2nc(NC(=O)c3ccccc3)sc(=O)c2cc1OC	?	i	0%	?	i
Cc1noc(C)c1COc1ccc(C(=O)NNC(=O)c2ccccc2)cc1	20	4.6µM*	13µM*	21µM*	7.3µM*
CCOC(=O)Cn1nc(NC(=O)c2cc(OC)cc(OC)c2)cc1C	-3	i	-2%	21µM*	i
O=S(=O)(c1ccc2oc3ccccc3c2c1)N1CCOCC1	-8	i	-8%	0%	16µM*
O=C(Nc1nccs1)c1cc(-c2ccccn2)nc2c(Cl)cccc12	27	i	5%	16%	?
Nc1ccccc1C(=O)NNc1ncc(C(F)(F)F)cc1Cl	-3	i	5.8µM*	15µM*	?

From PubChem
